The values that follow come from PubChem BioAssay.

The subject of assay [1] is Plasmodium falciparum Sir2 (PF13_0152, Sir2A). The assay is described as follows: Plasmodium falciparum Sir2A binding compounds – biochemical, small-molecule microarray, 635 nm fluorescence, primary screen (AID 1098).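 Also: score merges spot fluorescence intensity with its signal-to-noise ratio.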 The conditions noted are these: fluorescence 635 nm, higher = more signal.
Assay [2] is described as follows: probe aDKK1 binding to arrayed compounds – biochemical, biotinylated probe, 635/667 nm fluorescence, primary screen (AID 1099).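 Also: score merges 667nm spot fluorescence with signal to noise across triplicate slides.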 The conditions noted are these: small-molecule microarray, higher = more signal.
The nature of assay [3]: probe aCHRDL2 binding to arrayed compounds – biochemical, biotinylated probe, 635/667 nm fluorescence, primary screen (AID 1100). The conditions noted are these: small-molecule microarray, higher = more signal.
Assay [4] in a line: change in splice reporter luminescence, either direction, cell-based, HEK293, spliceosome inhibition project, primary screen (AID 1101).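 Also: HEK293 cells carrying a splicing-competent luciferase reporter gene; test concentration not given here.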 The conditions noted are these: HEK293 splicing luciferase reporter, 24 h, higher = more signal, called active from +8 up or from −8 down. A general note: A reporter such as luciferase makes a cellular process visible.
Assay [5] addresses Fibroblast growth factor 10 (Homo sapiens) (UniProt O15520). Nature of the assay: compounds binding fibroblast growth factor 10 – biochemical, small-molecule microarray, 635 nm fluorescence, primary screen (AID 1102). The note with it: FGF10 binding, fluorescence 635 nm, higher = more signal.
Assay [6] deals with glycogen synthase kinase-3 (GSK3A per assay name; protocol says GSK3B). The assay is described as follows: compounds binding glycogen synthase kinase-3 – biochemical, small-molecule microarray, 635 nm fluorescence, GSK3A, primary screen (AID 1103). Also: the record names both GSK3A and GSK3B. The conditions noted are these: fluorescence 635 nm, higher = more signal.
Assay [7] has as its target Epidermal growth factor receptor (Homo sapiens) (UniProt P00533). The assay is described as follows: compounds binding epidermal growth factor receptor – biochemical, small-molecule microarray, 635 nm fluorescence, primary screen (AID 1104).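 Also: score merges 667 nm emission intensity with spot signal to noise over triplicate slides.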 The note with it: EGFR binding, higher = more signal.
The target in assay [8] is Follistatin-related protein 3 (Homo sapiens) (UniProt O95633). Nature of the assay: compounds binding follistatin-related protein 3 – biochemical, small-molecule microarray, 635 nm fluorescence, primary screen (AID 1105).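 Also: score merges emission near 667 nm and signal to noise per printed spot across three slides.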 The conditions noted are these: FSTL3 binding, higher = more signal.
Follistatin-related protein 3 (Homo sapiens), sequence (O95633 whole entry, looked up): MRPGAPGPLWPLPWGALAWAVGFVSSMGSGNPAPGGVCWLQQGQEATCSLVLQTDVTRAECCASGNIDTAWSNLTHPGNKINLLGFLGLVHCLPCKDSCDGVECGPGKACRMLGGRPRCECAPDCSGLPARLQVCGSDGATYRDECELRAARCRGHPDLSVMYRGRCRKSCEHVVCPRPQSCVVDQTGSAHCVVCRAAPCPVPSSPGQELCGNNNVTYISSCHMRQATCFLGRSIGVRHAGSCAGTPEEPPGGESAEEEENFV
The target in assay [9] is Dickkopf-related protein 1 (Homo sapiens) (UniProt O94907). The assay is described as follows: small molecules binding DKK1 protein – biochemical, small-molecule microarray, 635 nm fluorescence scan, primary screen (AID 1106).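 Also: score merges emission near 667 nm with signal to noise over three replicate slides.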 The note with it: higher = more signal.
Dickkopf-related protein 1 (Homo sapiens), sequence (O94907 whole entry, looked up): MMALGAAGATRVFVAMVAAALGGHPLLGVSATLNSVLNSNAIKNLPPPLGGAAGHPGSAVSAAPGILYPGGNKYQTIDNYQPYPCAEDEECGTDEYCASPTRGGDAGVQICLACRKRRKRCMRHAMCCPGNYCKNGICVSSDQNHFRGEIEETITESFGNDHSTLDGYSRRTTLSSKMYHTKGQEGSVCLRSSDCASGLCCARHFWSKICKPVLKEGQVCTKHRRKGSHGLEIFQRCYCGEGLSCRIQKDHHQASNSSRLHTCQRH
Assay [10] concerns Inhibin beta A chain (activin A). Nature of the assay: small molecules binding activin A – biochemical, small-molecule microarray, 635 nm fluorescence scan, primary screen (AID 1107).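 Also: mouse activin A protein probed at 4.33 µg/mL on printed slides; score merges bound-protein fluorescence near 667 nm with spot signal-to-noise.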 The conditions noted are these: INHBA, higher = more signal.
Assay [11] concerns Human papillomavirus type 1a protein E7 (residues 44-93). The assay is described as follows: small molecules binding HPV E7 44-93 – biochemical, small-molecule microarray, residues 44-93, 635 nm fluorescence, primary screen (AID 1108).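 Also: E7 fragment applied at 1 µg/mL in TBST for 1 h at 4 C; score combines spot fluorescence with its signal to noise ratio.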 The note with it: fluorescence 635 nm, higher = more signal.
A short description of assay [12]: hepatitis C replication reporter changes, two-sided – Huh7 cells, luciferase reporter, HCV replication inhibitor project, primary screen (AID 1109).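 Also: huh7 hepatoma cells harbouring a luciferase neomycin HCV replicon reporter; luciferase luminescence as measure of HCV replicon replication; test concentration not given here.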 The note with it: Huh7 HCV replicon luciferase reporter, 48 h; higher = more signal.
The target of assay [13] is Left-right determination factor 2 (Homo sapiens) (UniProt O00292). The assay is described as follows: small molecules binding LEFTY2 protein – biochemical, small-molecule microarray, 635 nm fluorescence scan, primary screen (AID 1110). The conditions noted are these: higher = more signal.
Left-right determination factor 2 (Homo sapiens), sequence (O00292 whole entry, looked up): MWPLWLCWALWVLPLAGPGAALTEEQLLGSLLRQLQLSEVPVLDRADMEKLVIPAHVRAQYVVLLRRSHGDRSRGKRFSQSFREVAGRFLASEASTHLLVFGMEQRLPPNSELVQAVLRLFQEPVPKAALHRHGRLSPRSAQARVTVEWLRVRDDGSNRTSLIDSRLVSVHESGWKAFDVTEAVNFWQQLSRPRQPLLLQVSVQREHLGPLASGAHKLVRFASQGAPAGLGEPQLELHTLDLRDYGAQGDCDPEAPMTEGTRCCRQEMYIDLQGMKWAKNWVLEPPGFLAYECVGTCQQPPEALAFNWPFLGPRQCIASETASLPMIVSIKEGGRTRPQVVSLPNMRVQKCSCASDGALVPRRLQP
In assay [14] the target is Calmodulin-1 (Homo sapiens) (UniProt P0DP23). Nature of the assay: small molecules binding calmodulin-1 with EGTA – biochemical, small-molecule microarray, Cy5-labelled CALM1, profiling panel (AID 1111).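 Also: labelled calmodulin applied in Tris saline Tween buffer holding calcium plus EGTA and DTT.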 The conditions noted are these: Cy5-CALM1 binding fluorescence, higher = more signal.
For assay [15] the target is unchanged. Nature of the assay: small molecules binding Ca-loaded calmodulin-1 – biochemical, small-molecule microarray, Cy5-labelled CALM1, plus calcium, artefact control for SMM control-protein annotation, profiling panel (AID 1112).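 Also: score merges spot fluorescence with signal to noise from triplicate slides.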 The note with it: Cy5-CALM1 binding fluorescence, higher = more signal.
Assay [16] in a line: probe aWnt5a binding to arrayed compounds – biochemical, biotinylated probe, 635/667 nm fluorescence, primary screen (AID 1113).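 Also: score merges 667 nm fluorescence intensity with signal-to-noise per printed feature.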 The note with it: small-molecule microarray, higher = more signal.
The nature of assay [17]: probe aShh binding to arrayed compounds – biochemical, biotinylated probe, 635/667 nm fluorescence, primary screen (AID 1114).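 Also: probe is biotin-labelled aShh protein from a stem cell growth factor screen; measures binding of labelled protein to compounds printed on the slide; score merges feature fluorescence at 667 nm with signal-to-noise.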 The conditions noted are these: small-molecule microarray, higher = more signal.
Assay [18] is described as follows: probe aNog binding to arrayed compounds – biochemical, biotinylated probe, 635/667 nm fluorescence, primary screen (AID 1115).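 Also: probe is biotinylated aNog protein used at 0.15 µg/mL for 1 h at 4 C; z-score combines 667 nm fluorescence of each spot with its signal to noise.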 The note with it: small-molecule microarray, higher = more signal.
Assay [19] deals with Torsin-1A-interacting protein 1 (Homo sapiens) (UniProt Q5JTV8). The assay is described as follows: compound microarray binding of lysate hLAP1 – cell lysate, small-molecule microarray, COS7 lysate, 635/667 nm fluorescence, primary screen (AID 1116). The conditions noted are these: 635 nm fluorescence, higher = more signal.
Torsin-1A-interacting protein 1 (Homo sapiens), sequence (Q5JTV8 whole entry, looked up): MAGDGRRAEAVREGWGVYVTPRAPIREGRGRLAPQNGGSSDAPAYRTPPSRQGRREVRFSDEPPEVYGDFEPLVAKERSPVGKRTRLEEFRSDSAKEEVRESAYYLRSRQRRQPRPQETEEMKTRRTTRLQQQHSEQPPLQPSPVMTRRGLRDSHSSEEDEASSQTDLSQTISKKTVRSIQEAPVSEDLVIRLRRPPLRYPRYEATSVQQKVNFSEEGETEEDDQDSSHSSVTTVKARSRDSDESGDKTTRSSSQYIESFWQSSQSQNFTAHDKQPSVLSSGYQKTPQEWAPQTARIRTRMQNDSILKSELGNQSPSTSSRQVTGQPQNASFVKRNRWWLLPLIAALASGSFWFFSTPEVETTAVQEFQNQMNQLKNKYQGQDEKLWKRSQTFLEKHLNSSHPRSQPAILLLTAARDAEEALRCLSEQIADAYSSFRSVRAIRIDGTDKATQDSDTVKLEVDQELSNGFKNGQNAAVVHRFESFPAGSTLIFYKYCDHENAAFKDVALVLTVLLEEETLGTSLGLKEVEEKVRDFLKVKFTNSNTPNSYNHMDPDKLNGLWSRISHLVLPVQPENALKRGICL
In assay [20] the target is Alpha-bungarotoxin (Bungarus multicinctus) (UniProt P60615). The assay is described as follows: compounds binding labelled alpha-BTX control protein – biochemical, small-molecule microarray, Alexa647 label, 635/667 nm fluorescence, artefact control for SMM control protein annotation, profiling panel (AID 1117). The note with it: alpha-BTX-A647 binding fluorescence, higher = more signal.
Alpha-bungarotoxin (Bungarus multicinctus), sequence (P60615 whole entry, looked up): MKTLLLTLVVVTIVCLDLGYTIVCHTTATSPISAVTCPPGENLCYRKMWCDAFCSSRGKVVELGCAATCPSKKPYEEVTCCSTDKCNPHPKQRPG

Calls of active or inactive are those of the source.

Fibroblast growth factor 10 (Homo sapiens), sequence (O15520 whole entry, looked up): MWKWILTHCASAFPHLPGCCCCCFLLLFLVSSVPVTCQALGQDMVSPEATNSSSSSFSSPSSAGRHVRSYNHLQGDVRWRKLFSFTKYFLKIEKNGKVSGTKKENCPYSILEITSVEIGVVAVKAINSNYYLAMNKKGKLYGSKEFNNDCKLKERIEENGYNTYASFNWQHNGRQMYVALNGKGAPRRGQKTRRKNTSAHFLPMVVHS
Epidermal growth factor receptor (Homo sapiens), sequence (P00533 whole entry, looked up): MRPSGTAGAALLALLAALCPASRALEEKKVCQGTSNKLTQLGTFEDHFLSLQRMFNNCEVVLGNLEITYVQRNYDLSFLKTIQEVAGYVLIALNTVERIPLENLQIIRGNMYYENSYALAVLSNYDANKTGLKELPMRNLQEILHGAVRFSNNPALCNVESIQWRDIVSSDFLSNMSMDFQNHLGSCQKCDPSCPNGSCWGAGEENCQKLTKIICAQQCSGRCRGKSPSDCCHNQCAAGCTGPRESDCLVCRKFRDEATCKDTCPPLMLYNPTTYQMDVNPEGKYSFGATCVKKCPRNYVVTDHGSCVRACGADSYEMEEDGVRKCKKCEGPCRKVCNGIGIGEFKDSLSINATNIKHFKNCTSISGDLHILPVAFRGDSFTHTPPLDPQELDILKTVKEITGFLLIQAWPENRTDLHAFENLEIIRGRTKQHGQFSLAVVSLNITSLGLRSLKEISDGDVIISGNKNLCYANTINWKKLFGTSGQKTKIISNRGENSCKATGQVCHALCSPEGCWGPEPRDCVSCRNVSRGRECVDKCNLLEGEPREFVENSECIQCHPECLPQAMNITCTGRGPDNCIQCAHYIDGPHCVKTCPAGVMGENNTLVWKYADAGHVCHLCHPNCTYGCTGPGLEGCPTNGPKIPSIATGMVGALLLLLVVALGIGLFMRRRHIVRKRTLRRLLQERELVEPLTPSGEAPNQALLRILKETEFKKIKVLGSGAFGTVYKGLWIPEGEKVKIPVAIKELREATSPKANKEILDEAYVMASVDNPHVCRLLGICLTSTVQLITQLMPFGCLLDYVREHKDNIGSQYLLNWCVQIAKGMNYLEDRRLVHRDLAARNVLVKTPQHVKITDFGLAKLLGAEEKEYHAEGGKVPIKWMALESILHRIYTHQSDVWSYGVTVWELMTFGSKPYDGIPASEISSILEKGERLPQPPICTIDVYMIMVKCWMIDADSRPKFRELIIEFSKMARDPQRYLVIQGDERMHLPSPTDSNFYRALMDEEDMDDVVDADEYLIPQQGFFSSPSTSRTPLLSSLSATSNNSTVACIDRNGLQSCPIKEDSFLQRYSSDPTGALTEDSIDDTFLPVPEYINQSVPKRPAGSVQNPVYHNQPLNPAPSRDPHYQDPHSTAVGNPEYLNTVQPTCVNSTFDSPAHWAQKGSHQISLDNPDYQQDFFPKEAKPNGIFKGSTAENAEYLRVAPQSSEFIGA

For the compound `Cc1ccc(S[C@]2(C(=O)NCc3ccccc3)CC(=O)N(Cc3cc(C(F)(F)F)cc(C(F)(F)F)c3)[C@@H]2c2ccc(CO)cc2)cc1`, the composite z-score in assay [1] was 1.3; in assay [2], -0.614; in assay [3], -0.711; in [5] it was -0.431; in [6] it was -0.817; in assay [7], -0.662. In addition, the composite z-score in assay [8] was -0.247; in assay [9] it was -0.422; in assay [10], 0.283; in assay [11] it was -0.115; in [13], -0.637; in assay [14], -0.477. Moreover, the composite z-score in assay [15] was 0.187; in [16] it was -0.12; in assay [17], 0.516; in assay [18], 0.0538; in assay [19], -0.712; in assay [20] it was -0.302. For the same compound, the z-score is 0.0364 (inactive) in assay [4] and -0.763 in [12].

With `C[N+](C)(C)CCCC[C@@H]1NC(=O)[C@H]2C[C@@H](C(=O)O)[C@@H](c3cccc(OCCO)c3)N2C1=O`, the composite z-score in [1] is 2.08; in [2] it was 2.39; in assay [3], 1.38; in assay [5], 1.4; in assay [6] it was 1.36; in assay [7], 1.17. Also, the composite z-score came to 1.41 in [8]; 1.3 in assay [9]; 1.47 in assay [10]; 1.47 in assay [11]; 0.968 in assay [13]; 2.16 in assay [14]. For the same compound, the composite z-score in assay [15] was determined as 0.618; in [16], 1.18; in assay [17], 2.34; in [18], 2.84; in assay [19], 3.37; in [20], 3.77. Further, the z-score in assay [4] is -0.246 (inactive); in assay [12] it was -0.774.

As for `CCCCC(=O)N(Cc1ccccc1F)[C@@H]1CC(C(=O)NCCO)=C[C@H](Oc2c(I)cc(CO)cc2OC)[C@H]1O`, the composite z-score in assay [1] was 1.09; in assay [2] it was -0.22; in assay [3] it was -0.327; in assay [5], 1.46; in assay [6], 1.34; in assay [7] it was 0.91. Besides, the composite z-score in [8] came to 1.13; in [9], 1.96; in [10], 0.535; in assay [11] it was 1.42; in assay [13], 1.29; in assay [14], 3.17. Also, the composite z-score in assay [15] was 1.4; in assay [16], 0.0004; in [17], 0.123; in [18], -0.083; in assay [19], 0.994; in [20], 1.79. Moreover, the z-score in [4] is -0.0457 (inactive); in assay [12], -1.06.

In the case of `C=C(COC)C(=O)CC[C@H](OC(=O)c1cccnc1)c1ccccc1OCCO`, the composite z-score was found to be 1.25 in [1]; 0.224 in assay [2]; 0.561 in [3]; 1.12 in assay [5]; 0.844 in [6]; 0.471 in assay [7]. Also, the composite z-score in assay [8] was 1.27; in assay [9], 0.559; in [10], 1.22; in assay [11], 0.862; in [13], 0.53; in assay [14], -0.0382. Besides, the composite z-score in assay [15] was -0.689; in assay [16], -0.0479; in [17], -0.138; in assay [18], 0.437; in [19] it was 1.08; in [20], 0.443. Moreover, the z-score in assay [4] was 0.193 (inactive); in assay [12], -3.13.

For the compound `O=C1c2ccccc2[C@](Cc2ccccc2I)(C(=O)O)[C@H](c2ccc(CO)cc2)N1Cc1ccccc1C(F)(F)F`, the composite z-score in [1] was 0.674; in assay [2] it was -0.483; in assay [3], -0.388; in assay [5], -0.414; in assay [6], 0.464; in assay [7] it was -0.709. For the same compound, the composite z-score was 0.19 in assay [8]; -0.376 in assay [9]; 0.353 in assay [10]; 1.46 in assay [11]; -0.422 in assay [13]; 1.08 in assay [14]. Besides, the composite z-score was -0.604 in assay [15]; -0.0006 in assay [16]; -0.0382 in assay [17]; 0.689 in [18]; -0.0086 in assay [19]; 1.58 in assay [20]. For the same compound, the z-score in assay [4] was 0.185 (inactive); in [12] it was -0.702.

With `COCCOC(=O)N1C(=O)[C@@]2(c3cc(C#CCCO)ccc31)[C@H](c1ccc(O)cc1)N1[C@H](c3ccccc3)[C@H](c3ccccc3)OC(=O)[C@H]1[C@@H]2C(=O)N1CCCCCCC1`, the composite z-score in assay [1] amounted to 1.4; in assay [2], 1.51; in assay [3] it was 0.885; in [5], 1.13; in assay [6], 1.26; in [7], 0.483. Further, the composite z-score in assay [8] was determined as 1.39; in assay [9] it was 0.771; in [10] it was 1.59; in assay [11], 0.727; in [13] it was 0.811; in [14], 1.51. Moreover, the composite z-score in assay [15] was 0.425; in assay [16], 0.17; in [17], 0.374; in [18], -0.295; in assay [19] it was 2.53; in assay [20] it was 1.92. The z-score in assay [4] is 0.242 (inactive); in assay [12], -0.407.
